Measurements as given in PubChem BioAssay (NCATS).
Several values for one entry are separate records, joined by “and”; a condition that tells them apart may be missing. Equal entries are not always repeated. Values without a mark were called inactive. Results filed as inconclusive are left out. Activity calls are given as the source filed them. The call rests on the fitted dose curve; in most records, active means well fitted curve in the direction sought with a large enough effect; inconclusive means small, poorly fitted or top-dose-only effect, or another doubt; inactive means no such curve, though single readings can be large; an effect the other way counts as inactive or inconclusive.

Key:
[1] = target: Cytochrome P450 3A4 (Homo sapiens) (UniProt P08684); test: qHTS Assay for Inhibitors and Substrates of Cytochrome P450 3A4 (AID 884); further: potency means the concentration at half of the fitted maximal effect; nearly all actives have a fitted effect of over 50% in size
Summary of the method: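 Luminescent readout of luciferin produced by CYP3A4 (20 nM) dealkylation of Luciferin-PPXE, 25 uM (its KM). NADPH-driven reaction ran 60 min at RT after 10 min compound preincubation; data scaled to 57 uM ketoconazole as 100% inhibition.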

[2] = target: Cytochrome P450 3A4 (Homo sapiens) (UniProt P08684); test: qHTS Assay for Activators of Cytochrome P450 3A4 (AID 885); further: nearly all actives have a fitted effect of over 65% in size
Summary of the method: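 CYP3A4 activity: Luciferin-PPXE O-dealkylation, 25uM substrate, 200mM KPO4, RT throughout. Read-out is luciferase luminescence; higher values reflect activation.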

Sequence of Cytochrome P450 3A4 (Homo sapiens) (P08684 whole entry, looked up): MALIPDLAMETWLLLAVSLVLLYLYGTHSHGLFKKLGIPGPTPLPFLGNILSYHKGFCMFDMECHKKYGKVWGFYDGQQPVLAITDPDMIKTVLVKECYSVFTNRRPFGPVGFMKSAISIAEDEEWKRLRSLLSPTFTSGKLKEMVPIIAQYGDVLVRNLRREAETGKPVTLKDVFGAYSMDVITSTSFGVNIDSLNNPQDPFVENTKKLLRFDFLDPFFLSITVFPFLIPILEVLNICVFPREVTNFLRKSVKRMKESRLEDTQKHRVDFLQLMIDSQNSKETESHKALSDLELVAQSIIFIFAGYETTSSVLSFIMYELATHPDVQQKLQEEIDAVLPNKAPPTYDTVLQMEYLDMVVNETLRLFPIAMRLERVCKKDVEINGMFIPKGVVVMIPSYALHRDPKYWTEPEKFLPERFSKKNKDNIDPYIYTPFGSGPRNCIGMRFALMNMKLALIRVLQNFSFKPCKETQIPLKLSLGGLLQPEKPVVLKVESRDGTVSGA

SMILES: CCC1=C2CC[C@H]3C(=O)N(CC(=O)OC)C(=O)[C@H]3[C@H]2[C@@]2(Cc3ccccc3)C(=NCCOC)OC(=O)N2C1=O
- Potency [1]: 12.6 µM (active)
- Potency [2]: inactive

SMILES: CCC1=C(OC(=O)N(CC)CC)N2C(=O)OC(=NCCOC)[C@]2(Cc2ccccc2)[C@H]2C1=CC[C@H]1C(=O)N(CC(=O)OC)C(=O)[C@H]12
- Potency [1]: 6.31 µM (active)
- Potency [2]: inactive

SMILES: COC(=O)N1[C@H](Cc2ccccc2)C=C[C@]1(C)C(=O)NCc1ccc(N(C)C)cc1
- Potency [1]: 0.794 µM (active)
- Potency [2]: inactive

SMILES: CCC1=C(OC(=O)N(CC)CC)N2C(=O)OC(=NCCc3c[nH]c4ccccc34)[C@]2(C)[C@H]2C1=CC[C@H]1C(=O)N(CC)C(=O)[C@H]12
- Potency [1]: 1.26 µM (active)
- Potency [2]: inactive

SMILES: Cn1c(N)c(C(=O)COC(=O)c2cc(-c3ccccc3)nc3ccccc23)c(=O)n(C)c1=O
- Potency [1]: 12.6 µM (active)
- Potency [2]: inactive

SMILES: O=C1C[C@@H](O)[C@@H](O)[C@H]2[C@@H]3C(=O)N(Cc4ccc5c(c4)OCO5)C(=O)[C@@H]3CC[C@H]12
- Potency [1]: 3.98 µM (active)
- activity change, positive = activation [2]: -78.5% [at 11.4 µM] and -81.2% [at 11.4 µM]

SMILES: CCC1=C(OC(=O)N(CC)CC)N2C(=O)OC(=NCCc3c[nH]c4ccccc34)[C@]2(Cc2ccccc2)[C@H]2C1=CC[C@H]1C(=O)N(c3ccccc3)C(=O)[C@H]12
- Potency [1]: 6.31 µM (active)
- Potency [2]: inactive

SMILES: CC(C)=CCC/C(C)=C/CO/N=C1/C[C@@H](O)[C@@H](O)[C@@H]2[C@@H]3C(=O)N(Cc4ccc5c(c4)OCO5)C(=O)[C@H]3CC[C@@H]12
- Potency [1]: 1.58 µM (active)
- activity change, positive = activation [2]: -86.9% [at 11.4 µM]

SMILES: CO[C@H]1COC(=O)C/C=C\[C@H](C)[C@@H](NS(=O)(=O)c2ccc(C)cc2)COC(=O)CCC[C@@H]1C
- Potency [1]: 3.98 µM (active)
- activity change, positive = activation [2]: -92.6% [at 11.4 µM]

SMILES: COc1ccc(O[C@H]2C=C[C@@H](c3ccccc3)O[C@@H]2CO/N=C\[C@@H](C)[C@H](OCc2ccccc2)C(C)C)cc1
- Potency [1]: 3.98 µM (active)
- activity change, positive = activation [2]: -73.9% [at 11.4 µM]

SMILES: CCC1=C(OC(=O)N(CC)CC)N2C(=O)OC(=NCC3CC3)[C@]2(Cc2ccccc2)[C@H]2C1=CC[C@H]1C(=O)NC(=O)[C@H]12
- Potency [1]: 2 µM (active)
- Potency [2]: inactive

SMILES: CNC(=O)[C@@H](Cc1ccccc1)N(C)C(=O)[C@@H](Cc1ccc2ccccc2c1)N(C)C(=O)/C=C/CC(C)(C)N
- Potency [1]: 7.94 µM (active)
- Potency [2]: inactive

SMILES: CN1C[C@@H]2C(c3ccc(Cl)nc3)C3(c4ccccc4)CC2(C3)[C@H]1c1ccccc1 (stereo partly specified)
- Potency [1]: 12.6 µM (active)
- Potency [2]: inactive

SMILES: CCC1=C2CC[C@H]3C(=O)NC(=O)[C@H]3[C@H]2[C@@]2(Cc3ccccc3)C(=NCC3CC3)OC(=O)N2C1=O
- Potency [1]: 15.8 µM (active)
- Potency [2]: inactive

SMILES: CCC1=C2CC[C@H]3C(=O)N(CC)C(=O)[C@H]3[C@H]2[C@@]2(Cc3ccccc3)C(=O)N(CCOC)C(=O)N2C1=O
- Potency [1]: 15.8 µM (active)
- Potency [2]: inactive

SMILES: CCC1=C2CC[C@H]3C(=O)N(CC)C(=O)[C@H]3[C@H]2[C@@]2(Cc3ccccc3)C(=NCCOC)OC(=O)N2C1=O
- Potency [1]: 10 µM (active)
- Potency [2]: inactive

SMILES: Cc1cc2c(nc1C)CCCCN2C[C@H](C)O/N=C\[C@@H](C)[C@H](OCc1ccccc1)C(C)C
- Potency [1]: 3.98 µM (active)
- activity change, positive = activation [2]: -76.1% [at 11.4 µM]

SMILES: COc1cccc([C@@H]2Oc3ccc(OC)cc3/C(=N/O[C@@H](C)c3cn([C@H]4COC[C@H]4O)nn3)[C@@H]2O)c1
- Potency [1]: 3.16 µM (active)
- activity change, positive = activation [2]: -74.6% [at 11.4 µM]

SMILES: C/C(CCN1CCCc2nc(C)c(C)cc21)=N\O[C@@H](C)CN1CCCCc2nc(C)c(C)cc21
- Potency [1]: 3.98 µM (active)
- activity change, positive = activation [2]: -69.7% [at 11.4 µM]

SMILES: CCC1=C(OC(=O)N(CC)CC)N2C(=O)OC(=NCCc3c[nH]c4ccccc34)[C@]2(C)[C@H]2C1=CC[C@H]1C(=O)N(CC(=O)OC)C(=O)[C@H]12
- Potency [1]: 2 µM (active)
- Potency [2]: inactive

SMILES: COC(=O)[C@H]1C[C@H]2CC[C@H](O)C[C@H]2N1Cc1c(F)cccc1Cl
- Potency [1]: 12.6 µM (active)
- Potency [2]: inactive

SMILES: CCC1=C2CC[C@H]3C(=O)N(CC)C(=O)[C@H]3[C@H]2[C@@]2(Cc3ccccc3)C(=NCC3CC3)OC(=O)N2C1=O
- Potency [1]: 2.51 µM (active)
- Potency [2]: inactive

SMILES: COC(=O)C/C=C\[C@@H](C)[C@@H](/C=N\O[C@@H](C)c1cn([C@H]2COC[C@H]2O)nn1)NS(=O)(=O)c1ccc(C)cc1
- Potency [1]: 3.98 µM (active)
- activity change, positive = activation [2]: -71.6% [at 11.4 µM]
